Compounds with a hit are over-represented: about 19% of the library has one in this group of screens.
HT1080 IDH1KD tx = toxicity to HT-1080 IDH1 knockdown cells (counter line); HT-1080 IDH1 knockdown viability, ATP luminescence, 48 h; Potency, µM (series often up to 46.1 µM), actives largely listed as cytotoxic; hit rate 2% among 360,000; AID 686971
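% activity derives from luminescence (CellTiter-Glo), normalised to DMSO and no-cell wells. HT-1080-IDH1KD cells, 750/well, had 48 h compound exposure at 37 °C.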
TDP1 cell CPT = DT40-hTDP1 cell growth loss with CPT; Potency, µM (highest dose often 46.2 µM), most hits filed as inhibitors; AID 686979; chicken DT40 Tdp1-/-;hTDP1 cells + 20 nM CPT, ATP luminescence, 48 h; hit rate 12% among 420,000; further: nearly all actives have a fitted effect of over 55% in size
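Cell growth measured by CellTiter-Glo luminescence after a minimum 48 h, 37 C compound exposure with 20 nM CPT in Tdp1-knockout DT40 cells stably expressing hTDP1, seeded 400/well; qHTS titration format.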
TDP1 cell noCPT = qHTS for Inhibitors of human tyrosyl-DNA phosphodiesterase 1 (TDP1): qHTS in cells in absence of CPT; DT40 Tdp1-/- hTDP1 cells, no CPT, ATP luminescence, 48 h; Potency, µM (top dose mostly 46.2 µM), hits mostly inhibitors; hit rate 15% among 420,000; further: nearly all actives have a fitted effect of over 55% in size
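Readout: luminescence from CellTiter-Glo after 30 min in the dark at RT. Cells: DT40 Tdp1-/- with stable hTDP1, 400/well. Exposure: compounds alone, ≥48 hr, 37 °C.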
HT1080NT lethal = kills 2HG-producing HT-1080-NT fibrosarcoma cells; HT-1080-NT fibrosarcoma viability, CellTiter-Glo ATP luminescence, 48 h; Potency, µM (series often up to 46.1 µM), actives largely listed as cytotoxic; hit rate 1.6% among 360,000;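 further: NT is the 2HG producing partner of a matched IDH1 knockdown line; nearly all actives have a fitted effect of over 55% in size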
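Read-out is CellTiter-Glo luminescence after 10 minutes at room temperature, following 48 hours' compound treatment of HT-1080-NT cells (750 cells/well, RPMI, 5% FBS, 37 degrees C).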
IL1B secr inh = inhibitors of inflammasome signaling (IL-1 beta secretion) | activity change, % at 57.5 µM | AID 743279 | THP-1 LPS/ATP IL-1B secretion, AlphaLISA, 16 h; hits give low values | hit rate 4.7% among 360,000; in the data active means activity change below about -50%; inconclusive means mostly about -30% to -49%
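Secreted IL-1B measured by AlphaLISA bead assay after 16 h compound exposure of THP-1 cells; compounds (final up to 57.5 uM) added 1 h before LPS (250 ng/mL) and ATP (1.25 mM) stimulation; lower signal means less secretion.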
Large screens that a line does not name were inactive. Unless noted, the call rests on the fitted dose curve; in most records, active means well fitted curve in the direction sought with a large enough effect; inconclusive means small, poorly fitted or top-dose-only effect, or another doubt; inactive means no such curve, though single readings can be large; an effect the other way counts as inactive or inconclusive.

O=C(c1c(F)c(F)c(F)c(F)c1F)N1CCN(c2cccc(C(F)(F)F)c2)CC1	HT1080 IDH1KD tx inconclusive, TDP1 cell CPT inconclusive, TDP1 cell noCPT 18µM, HT1080NT lethal inconclusive
Cc1ccc(-n2ccc(=O)c(C(=O)Nc3ccc(S(=O)(=O)N4CCOCC4)cc3)n2)cc1	none
CCc1cccc(C)c1NC(=O)Cn1cnc2c1c(=O)n(C)c(=O)n2C	TDP1 cell CPT inconclusive (no result: HT1080 IDH1KD tx, HT1080NT lethal, IL1B secr inh)
CCc1noc(-c2ccc(N(C)Cc3ccc(OC)cc3)c([N+](=O)[O-])c2)n1	TDP1 cell CPT 6.51µM, TDP1 cell noCPT 5.8µM (no result: HT1080 IDH1KD tx, HT1080NT lethal, IL1B secr inh)
COCc1ccc(CN2CCOc3ccc(C4=CCCCC4)cc3C2)o1	TDP1 cell noCPT inconclusive (no result: HT1080 IDH1KD tx, HT1080NT lethal, IL1B secr inh)
CCOC(=O)c1ncn2c1[C@@H]1CCNC1C(=O)c1cc(OC)ccc1-2 (some centres undefined)	TDP1 cell CPT inconclusive, TDP1 cell noCPT inconclusive
Cc1nn(C)cc1CN(C)Cc1ccc(OCC(O)CN2CCCCC2)cc1 (centres undefined)	none
CCC1(c2cccc(Cl)c2)NC(=O)N(Cc2cc(C(=O)OC)c(C)o2)C1=O (centres undefined)	TDP1 cell CPT 26µM, TDP1 cell noCPT 18µM
CC(=O)NCCNc1nc2cc(-c3cccc(C(F)(F)F)c3)sc2c(=O)n1C	TDP1 cell CPT inconclusive, HT1080NT lethal inconclusive
CCCCCc1ccc(-c2ccc(OC)cc2)nc1	none
CC(=O)c1c(N2CCOCC2)nc2ccc(Br)cc2c1-c1ccccc1	TDP1 cell noCPT inconclusive (no result: IL1B secr inh)
Cc1ccc(C(C)NC(=O)c2ccncc2)c(C)c1 (centres undefined)	TDP1 cell CPT inconclusive, TDP1 cell noCPT inconclusive
OCCC1CN(Cc2cc3c(cc2Cl)OCO3)CCN1C1CCCCC1 (centres undefined)	none
CN(C(=O)COc1ccccc1)c1nc(-c2ccc(F)cc2)cs1	none
COc1ccc(NC2C=CS(=O)(=O)C2)c(OC)c1 (centres undefined)	IL1B secr inh -61
CCC(C)(C)NC(=O)C(c1ccc(OC)cc1)N(C(=O)CCC(=O)Nc1cc(C)on1)c1ccc(F)cc1 (centres undefined)	TDP1 cell noCPT inconclusive, HT1080NT lethal inconclusive
C[C@H](O)C#Cc1ccc2c(c1)O[C@@H](CN(C)Cc1ccc(-c3ccccc3)cc1)[C@H](C)CN([C@@H](C)CO)S2(=O)=O	HT1080 IDH1KD tx 21µM, TDP1 cell CPT 2.9µM, TDP1 cell noCPT 3.7µM, HT1080NT lethal inconclusive, IL1B secr inh inconclusive
COc1ccc(CN(C(=O)c2ccco2)c2ccc(C)c(C)c2)cc1	HT1080 IDH1KD tx 20.6µM, TDP1 cell CPT inconclusive, TDP1 cell noCPT inconclusive, HT1080NT lethal inconclusive
Cc1ccc(NNC(=O)c2cc(C)on2)c(C)c1	HT1080 IDH1KD tx 8.2µM, HT1080NT lethal inconclusive
COCCN=c1scc(-c2cc(OC)c(OC)c(OC)c2)n1/N=C/c1c(C)[nH]c2ccccc12	HT1080 IDH1KD tx inconclusive, TDP1 cell CPT inconclusive, TDP1 cell noCPT 18µM, HT1080NT lethal inconclusive, IL1B secr inh inconclusive
COc1cc(CNc2ncc(-c3ccc(Br)cc3)n2C)cc(OC)c1O	TDP1 cell noCPT inconclusive
Cc1ccc(NC(=O)c2ccc(=O)[nH]n2)cc1C	none
Cc1cccc(C)c1OCC(=O)N/N=C/c1ccc2c(c1)OCO2	HT1080 IDH1KD tx inconclusive, TDP1 cell CPT 2.9µM, TDP1 cell noCPT 3.7µM, HT1080NT lethal 15µM
OC(c1ccc(-c2ccccc2)cc1)c1ncc(-c2ccc(F)cc2)[nH]1 (centres undefined)	HT1080 IDH1KD tx inconclusive, TDP1 cell CPT 29.1µM, TDP1 cell noCPT inconclusive, HT1080NT lethal inconclusive
CCCCCCc1cc2cc(C(=O)Nc3ccccc3OC)c(=O)oc2cc1O	TDP1 cell CPT 16µM, TDP1 cell noCPT 16µM
COc1cc(NC(=O)c2ccc(-c3nc(COc4ccccc4)c(C)o3)cc2)cc(OC)c1	TDP1 cell CPT 9.2µM, TDP1 cell noCPT 10.3µM (no result: HT1080 IDH1KD tx, HT1080NT lethal, IL1B secr inh)
O=C(Cn1cc(C(=O)c2ccco2)c2ccccc21)Nc1ccccc1	TDP1 cell CPT 10.3µM, TDP1 cell noCPT 11.6µM
N#Cc1cn(-c2ccccc2)nc1C(=O)c1ccccc1	TDP1 cell CPT inconclusive, TDP1 cell noCPT 12µM
Fc1cccc(Cc2c(-c3cccc(Br)c3)nc3c(Cl)cc(C(F)(F)F)cn23)c1	none
COc1cc2nc(N3CCCN(C)CC3)nc(N(C)C)c2cc1OC	TDP1 cell CPT inconclusive, TDP1 cell noCPT 17.8µM (no result: IL1B secr inh)
Nc1ccc(S(=O)(=O)c2ccc(Cl)cc2)cc1	none
CCN(c1ccccc1)S(=O)(=O)c1cc2c3c(c1)C(C)C(=O)N3CCC2 (centres undefined)	TDP1 cell CPT 18µM, TDP1 cell noCPT 16µM
